From PubChem BioAssay
Active and inactive are the calls of the source.

Legend:
Albumin (Bos taurus) = Albumin (Bos taurus) (UniProt P02769); experiment: compounds binding labelled BSA control protein – biochemical, small-molecule microarray, Alexa647 label, 635/667 nm fluorescence, artefact control for SMM control protein annotation, profiling panel (AID 1118); conditions: BSA-A647 binding, fluorescence 635 nm, higher = more signal;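 note: score merges 667 nm emission intensity and signal-to-noise per printed compound spot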
[1] = probe aXIP binding to arrayed compounds – biochemical, NeuroSMM set, 635/667 nm fluorescence, primary screen (AID 1119); conditions: small-molecule microarray, higher = more signal, called active from +8 up or from −8 down;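 note: probe is the protein aXip251-270 applied at 1 µg/mL to compound-printed slides; binding of probe to printed compounds measured as 667 nm fluorescence plus signal to noise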
[2] = probe aNOTCH3 binding on compound microarray – biochemical, small-molecule microarray, 635/667 nm fluorescence, primary screen (AID 1120); conditions: higher = more signal;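 note: probe is a biotin-tagged antibody raised against NOTCH3 rather than NOTCH3 protein; score merges spot fluorescence near 667 nm with spot signal to noise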
[3] = probe aNOTCH2 binding on compound microarray – biochemical, small-molecule microarray, 635/667 nm fluorescence, primary screen (AID 1121); conditions: higher = more signal;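 note: score merges feature fluorescence read at 667 nm with its signal to noise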
[4] = molecular target: Carbonic anhydrase 2 (Homo sapiens) (UniProt P00918); experiment: compounds binding carbonic anhydrase 2 – biochemical, small-molecule microarray, Alexa647-labelled CAII, profiling panel (AID 1122); conditions: CAII-A647 binding fluorescence, higher = more signal
[5] = COS7 lysate on small-molecule microarray, probe aHis, 635 nm (AID 1123); conditions: COS7 cell lysate, fluorescence, higher = more signal;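 note: z-score combines 667nm fluorescence intensity with signal-to-noise per printed compound spot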
[6] = probe aLAP1 signal on lysate-treated microarray – cell lysate, small-molecule microarray, COS7 lysate, primary screen (AID 1124); conditions: probe aLAP1, fluorescence, higher = more signal;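 note: lysate comes from COS7 cells expressing LAP1 and is applied at 0.3 µg/mL; score merges spot fluorescence near 667 nm with signal-to-noise over triplicate slides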
Sam68 (KHDRBS1) = experiment: compounds binding KHDRBS1 protein – biochemical, small-molecule microarray, 635 nm fluorescence, primary screen (AID 1125); conditions: higher = more signal;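 note: score merges 667 nm channel intensity with signal to noise over triplicate slides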
[7] = system: Chordin-like protein 2 (CHRDL2); experiment: compounds binding chordin-like 2 – biochemical, small-molecule microarray, 635 nm fluorescence, primary screen (AID 1126); conditions: fluorescence 635 nm, higher = more signal;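 note: printed compound slides probed with Chrdl2 protein at 4 µg/mL for 1 h at 4 C; score merges 667 nm emission intensity with signal to noise over three replicate slides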
[8] = molecular target: Concanavalin-A (Canavalia ensiformis) (UniProt P02866); experiment: compounds binding concanavalin A lectin – biochemical, small-molecule microarray, Alexa647 label, 635 nm, artefact control for SMM control protein annotation, primary screen (AID 1127); conditions: ConA-A647 binding fluorescence, higher = more signal;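 note: z combines 667 nm emission intensity with signal-to-noise across three replicate slides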
Concanavalin-A (Canavalia ensiformis), sequence (P02866 whole entry, looked up): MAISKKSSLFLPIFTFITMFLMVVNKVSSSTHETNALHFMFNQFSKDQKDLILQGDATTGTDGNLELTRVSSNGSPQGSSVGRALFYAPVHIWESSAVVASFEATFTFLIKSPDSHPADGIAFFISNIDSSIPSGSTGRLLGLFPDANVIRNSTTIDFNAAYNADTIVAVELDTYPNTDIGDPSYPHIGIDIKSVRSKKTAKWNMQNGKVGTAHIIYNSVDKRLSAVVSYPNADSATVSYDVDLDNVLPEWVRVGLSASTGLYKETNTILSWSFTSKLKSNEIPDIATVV

Albumin (Bos taurus), sequence (P02769 whole entry, looked up): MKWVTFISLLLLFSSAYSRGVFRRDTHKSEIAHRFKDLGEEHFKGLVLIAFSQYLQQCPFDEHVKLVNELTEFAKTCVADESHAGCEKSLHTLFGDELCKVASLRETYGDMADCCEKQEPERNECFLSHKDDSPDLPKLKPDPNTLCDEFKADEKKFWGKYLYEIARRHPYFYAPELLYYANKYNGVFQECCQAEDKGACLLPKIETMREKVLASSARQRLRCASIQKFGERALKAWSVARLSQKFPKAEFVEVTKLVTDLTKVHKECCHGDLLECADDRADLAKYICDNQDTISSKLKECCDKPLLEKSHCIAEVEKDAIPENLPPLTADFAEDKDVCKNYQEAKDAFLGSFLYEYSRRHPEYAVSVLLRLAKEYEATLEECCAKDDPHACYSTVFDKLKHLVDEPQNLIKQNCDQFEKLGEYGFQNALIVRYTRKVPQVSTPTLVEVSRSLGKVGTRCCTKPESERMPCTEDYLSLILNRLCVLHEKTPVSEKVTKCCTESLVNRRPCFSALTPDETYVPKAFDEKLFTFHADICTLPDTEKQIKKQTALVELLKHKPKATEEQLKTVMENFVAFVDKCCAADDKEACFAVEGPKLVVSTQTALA

Structure (SMILES) | composite z-score (Albumin (Bos taurus)) | composite Z-score [1] | composite z-score [2] | composite z-score [3] | composite z-score [4] | composite z-score [5] | composite z-score [6] | composite z-score (Sam68 (KHDRBS1)) | composite z-score [7] | composite z-score [8]
CO[C@@H]1COC(=O)[C@H](C)NC(=O)[C@@H](C)COC(=O)CCC[C@H]1C | -0.163 | -0.0735 (inactive) | 0.111 | -0.161 | 0.409 | 0.421 | -0.0546 | 0.769 | 0.777 | -0.288
O=C1[C@H]2[C@H]3[C@H](O)[C@H](O)CC(=NOC[C@@H](O)COCc4ccco4)[C@H]3CC[C@H]2C(=O)N1Cc1ccc2c(c1)OCO2 | -0.244 | -0.377 (inactive) | -0.29 | -0.17 | -0.441 | -0.385 | 0.311 | 0.0595 | 1.49 | -1.26
COc1ccc(OC[C@H]2Cc3c(-c4ccccc4)nc4c(c3CO2)CN(CCOc2ccccc2)CC4)cc1 | 0.445 | 0.812 (inactive) | 0.0562 | -0.108 | 0.234 | 0.678 | 0.379 | 1.07 | 0.419 | 1.08
O=C1C[C@@H](O)[C@@H](O)[C@@H]2[C@@H]3C(=O)N(c4cccc(Oc5ccccc5)c4)C(=O)[C@@H]3CC[C@@H]12 | 0.164 | -0.397 (inactive) | 0.0496 | 0.0364 | 0.285 | 0.625 | 0.318 | 1.03 | 0.364 | 0.899
C#CCCCON=C1C[C@@H](O)[C@@H](O)[C@@H]2[C@@H]3C(=O)N([C@@H](C)c4ccccc4)C(=O)[C@@H]3CC[C@H]12 | 0.161 | -0.26 (inactive) | 0.0494 | -0.0554 | -0.0339 | -0.0684 | 0.0595 | 0.513 | 0.523 | 0.282
Cc1ccc(S[C@]2(C(=O)O)CC(=O)N(Cc3ccccc3)[C@@H]2c2ccc(CO)cc2I)cc1 | 0.258 | -0.523 (inactive) | -0.206 | -0.13 | 0.701 | 0.921 | 0.223 | 0.21 | 0.347 | 0.883
COCCOC(=O)N1C(=O)[C@@]2(c3cc(C#CC4(O)CCCCCC4)ccc31)[C@H](c1ccc(OCCO)cc1)N1[C@H](c3ccccc3)[C@H](c3ccccc3)OC(=O)[C@H]1[C@@H]2C(=O)NC[C@H](O)c1ccccc1 | 0.203 | -0.317 (inactive) | 0.0039 | -0.115 | 0.367 | 1.71 | 0.288 | 1.29 | -0.0516 | 1.12
O=C1O[C@@H](c2ccccc2)[C@@H](c2ccccc2)N2[C@@H](c3ccc(OCCO)cc3)[C@]3(C(=O)Nc4ccccc43)[C@@H](C(=O)N3CCN(c4ncccn4)CC3)[C@H]12 | 0.162 | 0.338 (inactive) | 0.0824 | -0.091 | 0.403 | 1.84 | 0.88 | 1.3 | 0.902 | 1.15
O=C1C[C@@H](O)[C@@H](O)[C@@H]2[C@@H]3C(=O)N(c4ccc(F)cc4F)C(=O)[C@@H]3CC[C@@H]12 | 0.129 | -0.521 (inactive) | -0.0631 | -0.118 | 0.234 | -0.344 | 0.495 | 0.236 | 0.65 | -0.397
C=CC[C@@H]1C=C[C@H](ON=C2c3cc(OC)ccc3O[C@H](c3cccc(OC)c3)[C@H]2O)[C@@H](CO)O1 | 0.764 | 0.196 (inactive) | -0.253 | -0.0956 | 0.427 | 0.425 | 0.266 | -0.194 | 0.105 | -0.302
CO[C@H]1COC(=O)CC=C[C@H](C)[C@@H](NS(=O)(=O)c2ccc(C)cc2)COC(=O)CC=C[C@@H]1C | -0.498 | -0.38 (inactive) | -0.0436 | -0.151 | -0.0698 | -0.51 | 0.216 | 0.165 | 0.713 | -0.408
C[N+](C)(C)CCCCCCNC(=O)[C@@H]1C[C@@H]2C(=O)N3CCC[C@H]3C(=O)N2[C@@H]1c1cccc(OCCO)c1 | -0.45 | 0.372 (inactive) | -0.182 | -0.205 | 0.581 | 1.56 | 0.338 | 0.927 | 0.954 | 0.743
CC(=O)C[C@H](O)[C@@H](NC(=O)OC(C)(C)C)C(C)C | -0.587 | -0.24 (inactive) | -0.0903 | -0.14 | -0.424 | -0.336 | -0.286 | -1.8 | -0.405 | -0.385
CCCNC(=O)OC[C@H]1O[C@H](CCON=C[C@@H](OC)[C@H](C)C=CCC(=O)OC)C=C[C@@H]1Oc1ccc(OC)cc1 | -1.05 | -0.431 (inactive) | 0.142 | -0.192 | 0.0769 | 0.438 | 0.325 | 0.693 | 1.16 | -1.26
CN(C)C(=O)[C@@]1(Cc2ccccc2)N=C(c2ccc(OCCCO)cc2)O[C@H]1c1ccccc1CN=[N+]=[N-] | 0.968 | 1.29 (inactive) | 0.329 | 0.319 | 0.587 | 2.49 | 0.797 | 1.29 | -0.25 | 1.14
COC(=O)[C@@]1(Cc2ccccc2)[C@H]2c3cc(C(=O)N4CCCC4)n(Cc4ccccn4)c3C[C@H]2CN1C(=O)c1ccccc1 | 0.939 | 0.193 (inactive) | 0.697 | 0.284 | 0.834 | 3.44 | 0.596 | 1.29 | 0.331 | 1.04

Structure (SMILES) | composite z-score (Albumin (Bos taurus)) | composite Z-score [1] | composite z-score [2] | composite z-score [3] | composite z-score [4] | composite z-score [5] | composite z-score [6] | composite z-score (Sam68 (KHDRBS1)) | composite z-score [7] | composite z-score [8]
COCCOC(=O)N1C(=O)[C@@]2(c3ccccc31)[C@H](C(N)=O)[C@H]1C(=O)O[C@H](c3ccccc3)[C@H](c3ccccc3)N1[C@@H]2c1ccccc1OCCO | 0.834 | 0.839 (inactive) | 0.198 | 0.0959 | 0.749 | 2.02 | 1.06 | 1.3 | 0.522 | 1.15
CCOC(=O)[C@H](Cc1ccccc1)NC(=O)CCC1CC(OC(=O)NCc2ccc3c(c2)OCO3)CC2(CCCC(COC(=O)NCC3CCCCC3)O2)O1 (stereo not given in full) | 0.276 | 0.236 (inactive) | 0.0525 | -0.0891 | 0.579 | 0.575 | -0.243 | 1.3 | 0.799 | 1.06
CC(C)[Si]1(C(C)C)O[C@@H](c2ccccc2)c2cc(C3CC3)nc(-c3ccccc3)c21 | 0.23 | -0.773 (inactive) | -0.16 | -0.102 | -0.169 | 0.423 | 0.202 | -0.308 | 0.324 | -0.77
C[C@H](c1ccccc1)N1C(=O)[C@H]2[C@H]3[C@H](O)[C@H](O)CC(=O)[C@@H]3CC[C@H]2C1=O | 0.493 | 0.17 (inactive) | 0.148 | -0.114 | 0.496 | 0.13 | 0.876 | -0.0681 | 0.604 | 0.162
C=CC[C@@H]1C=C[C@H](ON=Cc2ccc(C(=O)N3[C@H](c4ccc(C)cc4)[C@@H](C)CC[C@H]3C(=O)OC)cc2)[C@@H](CO)O1 | 0.36 | 0.0811 (inactive) | -0.0971 | -0.132 | -0.0234 | 0.556 | 0.116 | 0.632 | 0.714 | -0.404
CC(C)=CCCC(C)=CCON=C1[C@H]2CCn3c(=O)n(C)c(=O)n3[C@H]2[C@H](O)[C@@H]2O[C@H]12 | -0.286 | -0.0793 (inactive) | 0.0297 | -0.14 | 0.295 | 0.482 | 0.644 | 1.27 | 0.916 | 0.941
CC(=O)OC[C@H]1O[C@H](CCON=C(C)CCC(=O)OC[C@H]2O[C@H](C#Cc3ccccc3)C=C[C@@H]2Oc2ccc(C)cc2)C=C[C@@H]1OC(C)=O | 0.208 | 0.131 (inactive) | 0.0322 | -0.204 | -0.085 | 0.1 | 0.448 | 0.287 | 0.401 | 0.194
CN1C(=O)C2C=CC(C(O)c3ccc(I)cc3)N(NC(=O)OC(C)(C)C)C2C1=O (stereo not given) | 0.825 | -0.252 (inactive) | 0.435 | 0.17 | 0.719 | 2.18 | 0.555 | 1.31 | -0.294 | 0.898
O=C1O[C@@H](c2ccccc2)[C@@H](c2ccccc2)N2[C@@H](c3ccc(O)cc3)[C@]3(C(=O)Nc4ccccc43)[C@@H](C(=O)O)[C@H]12 | 0.592 | 1.76 (inactive) | -0.0903 | -0.1 | 0.59 | 1.45 | 0.448 | 1.33 | -0.903 | 0.666
C=CCNC(=O)[C@H]1[C@@H]2C(=O)O[C@@H](c3ccccc3)[C@@H](c3ccccc3)N2[C@@H](c2ccc(O)cc2)[C@]12C(=O)N(C(=O)OCCOC)c1ccc(C#CC3=CCCCC3)cc12 | 0.633 | 0.62 (inactive) | 1.27 | 0.396 | 0.296 | 2.23 | 1.78 | 1.3 | 0.966 | 1.09
C[C@@H](c1ccccc1)N1C(=O)[C@H]2[C@H]3[C@H](O)[C@H](O)CC(=NNC(=O)OCc4ccccc4)[C@H]3CC[C@H]2C1=O | 0.3 | 0.281 (inactive) | -0.046 | -0.0978 | -0.112 | 0.947 | 0.221 | -0.495 | 0.13 | 0.0811
COC(=O)[C@@]1(Cc2ccc(F)cc2)[C@H]2c3cc(C(=O)N(C)C)n(Cc4ccc(OC)c(OC)c4)c3C[C@H]2CN1C(=O)c1ccccc1 | 0.378 | 0.206 (inactive) | 0.194 | 0.265 | 0.866 | 0.383 | -0.253 | -0.309 | 0.106 | -0.189
CO[C@H]1COC(=O)[C@@H]2CCCN2C(=O)CC=C[C@@H](C)[C@H](OC)COC(=O)CC=C[C@@H]1C | -0.806 | 1.31 (inactive) | 0.0753 | -0.0931 | -0.235 | -0.0693 | 0.0482 | 1.28 | 1.38 | -1.28
C=C(CCCC)C(=O)CC[C@@H](OC(C)=O)c1cccc(OCCO)c1 | -0.528 | 0.0491 (inactive) | -0.0933 | -0.193 | 0.767 | -0.022 | 0.953 | -0.106 | 0.582 | 0.259
COC(=O)C1=CCC(c2cccc(Cl)c2)O1 (stereo not given) | 0.431 | 0.0018 (inactive) | -0.112 | -0.0907 | 0.483 | -0.21 | -0.201 | 0.137 | -0.667 | 0.247
COc1cccc([C@H]2Oc3ccc(OC)cc3C(=NO[C@H](C)c3cn([C@@H]4COC[C@H]4O)nn3)[C@@H]2O)c1 | -0.224 | -0.0239 (inactive) | -0.279 | -0.179 | 0.377 | -0.162 | -0.358 | -0.523 | -0.353 | 0.472
